Hit rate of the full screen: of about 370,000 compounds, about 2,600 (0.7%) were called active. The sample holds actives, similar compounds and a random draw of the others, so the mix is not that of the screen. A number with no mark means an inactive call.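 Rule for the calls: active = inhibition above a cutoff: mean of compounds within the control limits plus 3 SD of those (cut at about 17% in these data); inactive = the rest.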
Each compound was assayed against Sialate O-acetylesterase (Homo sapiens) (UniProt Q9HAT2) (assay: human SIAE inhibitors, primary screen, biochemical, fluorescence polarization, FP-Rh probe, 1536-well HTS (AID 1053197;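 note: 0% = plate median of compound wells and 100% = probe without SIAE protein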)). Settings: SIAE FP-Rh probe binding, at 9.66 µM, hits give high values.
Chain of Sialate O-acetylesterase (Homo sapiens) (Q9HAT2 whole entry, looked up): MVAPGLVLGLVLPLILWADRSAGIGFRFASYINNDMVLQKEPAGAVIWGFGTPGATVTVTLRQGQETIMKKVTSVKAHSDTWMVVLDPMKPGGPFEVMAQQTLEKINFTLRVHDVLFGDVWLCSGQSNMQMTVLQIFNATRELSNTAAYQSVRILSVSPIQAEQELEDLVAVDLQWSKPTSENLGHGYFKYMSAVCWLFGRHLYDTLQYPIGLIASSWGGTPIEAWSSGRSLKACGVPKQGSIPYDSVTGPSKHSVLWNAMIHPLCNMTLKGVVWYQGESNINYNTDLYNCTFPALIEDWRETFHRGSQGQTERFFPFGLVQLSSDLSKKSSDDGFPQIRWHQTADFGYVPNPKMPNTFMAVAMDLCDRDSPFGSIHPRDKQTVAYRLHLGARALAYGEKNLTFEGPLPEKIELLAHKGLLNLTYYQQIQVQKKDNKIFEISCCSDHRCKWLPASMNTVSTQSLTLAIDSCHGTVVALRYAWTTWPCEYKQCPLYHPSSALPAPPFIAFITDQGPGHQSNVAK

Row | Structure (SMILES) | inhibition
1 | CCc1ccc(NC(=O)C(C)OC(=O)/C=C/c2cccc([N+](=O)[O-])c2)cc1 (stereo unspecified) | -4.1%
2 | Cc1ccccc1CN1CCCCC(NC(=O)Nc2ccccc2F)C1=O (stereo unspecified) | 1.41%
3 | CC(CCN1CCC(C(O)(c2ccccc2)c2ccccc2)CC1)Oc1ccc(C(F)(F)F)cc1 (stereo unspecified) | 8.83%
4 | C/C=C/c1ccc(OCC(=O)OCC(=O)Nc2c(C)nn(-c3ccccc3)c2C)c(OC)c1 | 18.3% (active)
5 | Cc1nc2cc(NCc3cccs3)ccc2n1C | 82.8% (active)
6 | COc1cccc(C(=O)Nc2cc3c(cc2Br)OCCCO3)c1 | 5.12%
7 | c1coc(CCNc2ncnc3ccc(-c4ccc5c(c4)OCO5)cc23)c1 | -15.4%
8 | COc1ccc(/C=N/NC(=O)c2ccncc2)cc1CN1CCCc2ccccc21 | 18.8% (active)
9 | COC(=O)[C@]12C[C@H](CC(=O)NCCc3ccccc3OC)C(=O)N(Cc3ccco3)C1=C[C@H](C(C)C)O[C@@H]2C1CC1 | 0.34%
10 | Cc1ccc(-c2csc(NCCc3nc4cc(Cl)c(Cl)cc4n3CCOCCO)n2)cc1 | 1.85%
11 | CC(C)CNc1cccc2c1S(=O)(=O)N(Cc1cn(Cc3ccc(Cl)cc3)nn1)Cc1ccccc1O2 | 3.21%
12 | O=C(NN=C1CCC(=NNC(=O)c2cccnc2)CC1)c1cccnc1 | 20.1% (active)
13 | CN(C(=O)c1cccc(NC(=O)Cc2cccc([N+](=O)[O-])c2)c1)C1CCCCC1 | -12.1%
14 | COc1ccc(C2Nc3ccccc3C(=O)N2Cc2cccs2)cc1COc1c(C)cccc1C (stereo unspecified) | -4.49%
15 | CN(C)[C@H]1CCN(c2cccc3c2S(=O)(=O)N2CC[C@H](C2)O3)C1 | -4.89%
16 | CCOC(=O)CC1=CC(=O)Nc2ccccc2N1 | 2.76%
17 | CCOC(=O)C1=C(C)NC2=C(C(=O)CC(C)(C)C2)C1c1ccc2c(c1)OCO2 (stereo unspecified) | -1.17%
18 | Cc1cccc(C)c1NC(=O)COC(=O)c1c(C)nn(-c2ccccc2)c1C | 2.02%
19 | S=C(NCCCc1cnc[nH]1)NCCCN(Cc1ccc(Cl)c(Cl)c1)c1ccc(Br)cn1 | 38.7% (active)
20 | CCOC(=O)CNC(=O)CSc1ccc2nnc(-c3cccnc3)n2n1 | 0.77%
21 | CC(C)(C)NC(=O)C(c1cccnc1)N(C(=O)c1cnco1)c1ccc(C(C)(C)C)cc1 (stereo unspecified) | 2.03%
22 | Cc1ccc(/C=N/NC(=S)NC2CCCCC2)o1 | 8.46%
23 | O=S1(=O)c2c(NCc3ccco3)cccc2Oc2ccccc2CN1Cc1cn(Cc2cccc(C(F)(F)F)c2)nn1 | -2.9%
24 | CCC(=O)Nc1ccc2c(c1)C(=O)N(C)[C@@H]1CC[C@@H](CC(=O)NCCc3ccccc3)O[C@H]1CO2 | 1.28%
25 | Oc1ccc(N2CCN(C(=S)NCc3ccccc3)CC2)cc1 | 10.2%
26 | C=CCN1C(=O)[C@H](CC(=O)NCCCN2CCCC2=O)[C@@]2(C(=O)OCC)CCCC=C12 | 4.17%

Row | Structure (SMILES) | inhibition
27 | CCN(C(=O)COC(=O)C1CCN(S(=O)(=O)c2ccc(C)c(C)c2)CC1)C1CCS(=O)(=O)C1 (stereo unspecified) | 26.2% (active)
28 | CC(C)/C=N/NC(=O)c1cc(Br)ccc1O | 19.5% (active)
29 | CCC(=O)OCCCN1C(=O)CCC12CCC(c1ccccc1)CC2 (stereo unspecified) | 10.2%
30 | O=C(Nn1c(SCc2ccc([N+](=O)[O-])cc2)nc2ccccc2c1=O)c1ccc(F)cc1 | -45.6%
31 | COc1ccc(-c2cc(C(=O)NC(C(=O)O)C(C)C)c(C)o2)cc1OC (stereo unspecified) | -1.04%
32 | Cc1ccc(C(=O)CCC(=O)N(C)CC(=O)Nc2c(Cl)cccc2Cl)cc1 | 4.52%
33 | O=C(CSc1ccc(-c2ccco2)nn1)Nc1cccc(F)c1 | 17.1% (active)
34 | CCn1c(=S)[nH]c2cc(S(=O)(=O)N3CCOCC3)ccc21 | -1%
35 | CCCn1c(O)c(CN2CCCC(C)C2)c(C)c(C#N)c1=O (stereo unspecified) | 43.7% (active)
36 | Cc1cc2ccccn2c1C(=O)c1cccc(S(=O)(=O)N2CCOCC2)c1 | -6.52%
37 | Cc1[nH]c2ccccc2c1C(=O)CN1CCCC(C)C1 (stereo unspecified) | -6.16%
38 | CCOC(=O)C1=C(c2ccccc2)O/C(=C(/C(=O)OC)C(F)(F)F)S1 | 36% (active)
39 | CNS(=O)(=O)c1ccc2c(c1)[nH]c(=S)n2C | 18.6% (active)
40 | CNCC(O)c1ccc(O)c(O)c1 (stereo unspecified) | 4.81%
41 | CCOc1ccc(-n2c(SCC(=O)Nc3cc(C)c(NC(=O)c4ccccc4)cc3OC)nnc2-c2cccs2)cc1 | -1.97%
42 | Cc1ccc(/C=N/NC(=O)Cn2ccc(C(F)(F)F)n2)o1 | 2.98%
43 | CC(=O)OCCN1CCCC12CCC(c1ccccc1)CC2 (stereo unspecified) | -7.94%
44 | Cc1c(CN2CCCCC2)c(O)n(CCO)c(=O)c1C#N | -5.55%
45 | CC(=O)Nc1ccc(Nc2cc(C)nc(Nc3ccc(NC(C)=O)cc3)n2)cc1 | 19.1% (active)
46 | Cc1ccc(OC(=O)c2c(C)nn(-c3ccccc3)c2C)cc1 | 5.09%
47 | O=C(COc1ccc(Cl)cc1)NCCSc1ccccc1 | 0.9%
48 | Cc1ccc(NC(=S)NNC(=O)CSc2nnc(SCc3ccccc3Cl)s2)cc1 | 5.21%
49 | COc1ccc(CSc2nnc(-c3cccc(C)c3)n2C)cc1 | 4.99%
50 | CCCC[C@H]1C2CC(OC(=O)NCc3ccccc3)C(C2)[C@H]2CCCCN21 (stereo partly specified) | -0.4%
51 | COc1ccccc1-n1c(SCC(=O)O)nc2sc3c(c2c1=O)CCC3 | -0.36%
52 | CCCCCCN1CCS(=O)(=O)N(Cc2ccc(C(F)(F)F)cc2)C(C(=O)OC)C1 (stereo unspecified) | -2.85%

Row | Structure (SMILES) | inhibition
53 | CCOC(=O)c1ccc(NNC(C)=O)c([N+](=O)[O-])c1 | 3.08%
54 | CN(C)S(=O)(=O)c1ccc(NC(=O)COC(=O)c2n[nH]c3ccccc23)cc1 | -22.8%
55 | Cc1ccc(C)c(NC(=O)NNC(=O)c2ccc3ccccc3c2O)c1 | 13.1%
56 | Cc1c(C(C)c2ccccc2O)[nH]c2ccccc12 (stereo unspecified) | 3.42%
57 | CC(=O)Nc1cccc([N+](=O)[O-])c1 | 19.3% (active)
58 | COC(=O)c1ccccc1SC1CC(=O)N(c2cccc(C)c2)C1=O (stereo unspecified) | -0.8%
59 | COC(=O)[C@H](C(C)C)N(CCCc1cn(Cc2ccccc2)nn1)S(=O)(=O)c1ccc(F)cc1Br | -3.32%
60 | Oc1ccc2ccc3cccc[n+]3c2c1 | 17.1% (active)
61 | CC(C)(C)OC(=O)NCCc1ccccc1/C=C/S(=O)(=O)NCc1ccc(F)cc1 | 3.43%
62 | O=C(NCc1cccnc1)c1ccc2nc([C@@H]3O[C@H](CO)[C@H](O)[C@H](O)[C@H]3O)[nH]c2c1 | -0.84%
63 | O=C(NCCC1=CCCCC1)C1CCN(S(=O)(=O)c2ccc(Cl)s2)CC1 | -2.35%
64 | COCC1CCN(C(=O)c2ccc3oc(Cc4ccccc4)nc3c2)C1 (stereo unspecified) | -5.51%
65 | C=C(C)C#CC(Cc1ccccc1)NCC1CC1 (stereo unspecified) | 4.41%
66 | CCOc1ccc(-c2nnc3ccc(SC)nn23)cc1 | -1.24%
67 | COC(=O)/C(=C1\Oc2ccc(C(C)(C)C)cc2S1)C(F)(F)F | 0.75%
68 | O=C(N1CCOCC1)N1CC[C@H]2[C@H](CCCN2Cc2ccc(F)cc2)C1 | 0.67%
69 | CCCCNC(=O)C[C@@H]1C(=O)N(CCc2ccc(Cl)cc2)C2=CCCC[C@]21C(=O)OCC | -0.15%
70 | COC(=O)[C@@]12CCCCC3=C1N(CCC3)C(=O)[C@H]2CC(=O)NCc1cccc2ccccc12 | 3.42%
71 | COC(=O)C(C)Sc1ccc2nnc(-c3cccc(F)c3)n2n1 (stereo unspecified) | 24.6% (active)
72 | COC(=O)[C@]12C[C@H](CC(=O)N3CCOCC3)C(=O)N(Cc3ccc(Cl)cc3Cl)C1=C[C@H](C(C)C)O[C@@H]2C1CC1 | 7.42%
73 | COCCN(C(=O)c1ccco1)c1nnc(-c2ccc(OC)cc2)s1 | -0.46%
74 | Cc1ccc(C)c(NC(=O)CCS(=O)(=O)c2ccccc2)c1 | -0.04%
75 | O=C(NC1CCN(Cc2ccccc2)CC1)c1cc(Br)c(Br)[nH]1 | -7.58%
76 | COc1ccc(Cn2cc(CN3[C@@H](CC(C)C)COc4cc(Br)ccc4S3(=O)=O)nn2)cc1 | 0.93%
